The list is not random: actives were taken first. Their share in the collection is about 1.1%.
Apoferritin bind: binds horse apoferritin like a general anesthetic. apoferritin/1-aminoanthracene competitive binding, fluorescence. P02791. Potency, µM (top dose mostly 77.5 µM), inactives show at the top dose activity change, negative = displacement, most hits filed as inhibitors. AID 485281. 350,000 compounds, 0.074% hits; also: % is scaled to controls: 0 for no effect and ±100 for the full control effect; nearly all actives have a fitted effect of over 20% in size
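Horse-spleen apoferritin (10 uM) in 50% saturated 1-aminoanthracene in PBS was incubated 10 min at room temperature with compound. Fluorescence (ex 380, em 535 nm) was normalized to free and bound 1-AMA, with concentration-response fitted by a four-parameter Hill equation.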
ALOX12 inh: inhibitors of human 12S-lipoxygenase ALOX12; Potency, µM (doses to about 108 µM), for the others: at the highest dose activity change, negative = inhibition, usual class: inhibitors; AID 1671190; 580,000 compounds, 1.1% hits; P18054; purified 12hLO, xylenol orange hydroperoxide absorbance; also: % is scaled to controls: 0 for no effect and ±100 for the full control effect
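Purified human 12hLO (150 nM final) in 25 mM Hepes, 0.01% Triton X-100, pH 7.0 was preincubated 15 min at room temperature with compound. Then 40 uM arachidonic acid was added, 30 min. Hydroperoxide was read by Fe-XO absorbance ratio 573/405 nm.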
Chronic BCR inh: inhibitors of chronic active B-cell receptor signaling; ABC-DLBCL IkBa-CBG/CBR reporter, luminescence ratio, 4 h; AID 493014; 340,000 compounds, 0.05% hits; Potency, µM (doses to about 46.1 µM), without a hit: at the highest dose activity change, negative = inhibition, hits mostly inhibitors; active = well fitted inhibition curve with a large enough effect in the signal ratio, with a control signal flat, not every such curve was filed as active; inconclusive = small, poorly fitted or top-dose-only effect, or effect the other way, or a change in a side signal; the % refers to the signal ratio;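 also: plate controls were basal doxycycline-induced cells for no effect and cells given 10 µM MG132 for full effect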
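TMD8 human ABC-DLBCL cells with doxycycline-inducible IκBα–green luciferase fusion and unfused red luciferase, in 0.5% FBS medium; compounds up to 46 uM, 4 h at 37C. Green/red luminescence ratio, filter-overlap corrected, fitted to concentration-response curves.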
GRP78 ERSR act: ER stress response induction in glioma. U87-MG GRP78 promoter luciferase reporter, 16 h. Potency, µM, for the others: top-dose activation, actives largely listed as activators. 420,000 compounds, 0.02% hits. AID 602332; also: series mostly up to about 76 µM; % of control where 0% means no effect; nearly all actives have a fitted effect of over 35% in size
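ERSR induction read as luciferase luminescence (Bright-Glo, 10 min at room temperature) in stably transfected human U87-MG glioma cells exposed to compounds for 16 h, using GRP78 as sensor.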
* = called active by the depositor; ? = inconclusive; . = not tested or not shown; [ ] = dose if it differs, or a comment. Unless noted, calls follow the shape of the dose curve; as a rule, active = well fitted curve in the direction sought with a large enough effect; inconclusive = small, poorly fitted or top-dose-only effect, or another doubt; inactive = no such curve, though single readings can be large; an effect the other way counts as inactive or inconclusive. Potency is read from the fitted curve at half-maximal effect.

SMILES	Apoferritin bind	ALOX12 inh	Chronic BCR inh	GRP78 ERSR act
CCOC(=O)C1=C(C)OC(N)=C(C#N)C1c1cc(F)ccc1F (configuration not stated)	-14%	-17%	?	-2%
Cc1ccc(O)c(C(=O)N(C)Cc2c(F)cccc2Cl)c1	.	40µM*	.	.
C(=Nc1ccccc1-c1ccccc1N=Cc1ccc2ccccc2c1)c1ccc2ccccc2c1	.	-18%	.	.
Cc1cc(C)cc(NC(=O)N2CCCC(Cn3c(C4CC4)nc4cccnc43)C2)c1 (configuration not stated)	.	10%	.	.
O=S(=O)(NCCc1csc(-c2ccc(F)cc2)n1)c1ccc(Cl)cc1	-10%	28µM*	.	-1%
CC(=O)N1CCC(Cc2ccc(C(=O)NC3CCN(Cc4ccccc4)CC3)cc2)CC1	.	21%	.	.
CCOc1ccc(C(=O)NC(=S)Nc2ccccc2N2CCOCC2)cc1Br	-4%	25µM*	5%	-6%
COc1ccc(CN2CCC(n3nccc3NC(=O)C3CCCC3)CC2)cc1	-9%	-17%	1%	-5%
CCN(CC)Cc1ccc2cc(COC(=O)Nc3ccc(C(=O)NO)cc3)ccc2c1	.	15µM*	.	.
CN(C)c1ccc(NCc2cccc(Br)c2)cc1	.	7.9µM*	.	.
Cc1ccc(-c2ccc(=O)n(CC(=O)N3CCN(c4cccc(C)c4)C(C)C3)n2)cc1 (configuration not stated)	25µM*	8%[57.4 µM]	?	-2%
CCc1cc(C(c2ccc(OC)cc2)N2CCOCC2)c(NC(=O)c2ccco2)s1 (configuration not stated)	.	7.1µM*	.	.
O=C(NC(=S)Nc1ccc(N2CCOCC2)cc1)c1cccs1	?	?	-3%	4%
COC(=O)[C@H]1[C@H](CO)[C@H]2Cn3c(ccc(Br)c3=O)[C@H]2N1Cc1ccccc1Cl	.	35µM*	.	.
Cc1ccc(OCC(=O)N/N=C/C=C/c2ccco2)cc1C	?	40µM*	-4%	?
Cc1cc(C)c2c(c1)C1C=CCC1C(C(=O)O)N2 (configuration not stated)	.	.	.	-4%
COC(=O)C1=CN(c2ccc(F)cc2)C(N)=C(C#N)C1c1ccccc1 (configuration not stated)	.	45µM*	.	.
CC(=O)c1cccc(Nc2nc(-c3cccc(C)c3)nc3ccccc23)c1	-8%	6.3µM*	.	-5%
COc1ccccc1CN1CCC(Cc2ccccc2)CC1	.	0.56µM*	.	.
COc1ccc(-n2c(=O)c(-c3ccc(Cl)cc3)nc3cnc(N(C)C)nc32)cc1	.	11µM*	.	-5%
COc1cccc(NCc2cc(=O)n3[nH]c(-c4ccc(C)cc4)nc3n2)c1	.	40µM*	.	.
COc1cccc(OC)c1C(=O)Nc1c(NC2CCCCC2)c2ccccc2oc1=O	.	5%	.	.
CCc1c(C(=O)Nc2ccccc2)csc1C	.	8%	.	.
Cc1cccc(C(=O)C(C)C(=O)c2cccc(C)c2)c1	.	6%	.	.
CSCC[C@@H]1NC(=O)c2cc(NC(=O)Cn3ccc4ccccc43)ccc2NC1=O	.	35µM*	.	.
SMILES	Apoferritin bind	ALOX12 inh	Chronic BCR inh	GRP78 ERSR act
COc1cccc(Nc2n[nH]c(=S)s2)c1	2%	45µM*	-1%	-4%
COc1ccc2nc(N3C(=O)C(O)=C(C(=O)c4ccco4)C3c3ccc(C)o3)sc2c1 (configuration not stated)	.	?	?	1%
O=C(c1ccc(C(F)(F)F)s1)N1CCc2c(nc(-c3ccccc3)[nH]c2=O)C1	.	-9%	.	.
Cc1ccc(NC(=S)NNC(=S)NNc2ccccc2)cc1C	.	40µM*	.	1%
Cc1cccc(OCc2n[nH]c(=S)n2Cc2ccccc2)c1	-11%	?	1%	-1%
COc1ccccc1Cn1c(=S)[nH]c2cc(C(=O)N3CCCC3)ccc2c1=O	-14%	45µM*	-6%	-3%
Cn1c(-c2ccc3c(c2)OCO3)cnc1NCc1cccc(O)c1	-7%	11µM*	?	-1%
Cc1ccc(-c2ccc(/C=C3\C(=O)ON=C3c3ccccc3)o2)c([N+](=O)[O-])c1	-15%	4.5µM*	?	-1%
